Data on 70 compounds can be found in PubChem BioAssay AID488969 (Vanderbilt High Throughput Screening Facility, 2010).

The full ranking holds about 110,000 compounds; the median of “z-score” is about -0.1, and the highest 2% start at about 2. The sample holds the highest values, similar compounds and a random draw of the others, so the mix is not that of the screen. Active and inactive are the calls of the source.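 The calls were made as follows: active = z-score in the third read window above 3 or below -3; inactive = the rest.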

For this assay, the target named is Metabotropic glutamate receptor 8 (Rattus norvegicus) (UniProt P70579). Nature of the assay: mGluR8 Gi/Go-coupled signaling modulation – cell-based, rat, thallium flux, HTS, primary screen (AID 488969). Particulars: HEK293 rat mGluR8, GIRK (G protein-gated inwardly rectifying potassium channel) thallium flux, FluoZin2; at 10 µM; stronger effect = higher value; submaximal glutamate (EC20) added with thallium.
Metabotropic glutamate receptor 8 (Rattus norvegicus), sequence (P70579 whole entry, looked up): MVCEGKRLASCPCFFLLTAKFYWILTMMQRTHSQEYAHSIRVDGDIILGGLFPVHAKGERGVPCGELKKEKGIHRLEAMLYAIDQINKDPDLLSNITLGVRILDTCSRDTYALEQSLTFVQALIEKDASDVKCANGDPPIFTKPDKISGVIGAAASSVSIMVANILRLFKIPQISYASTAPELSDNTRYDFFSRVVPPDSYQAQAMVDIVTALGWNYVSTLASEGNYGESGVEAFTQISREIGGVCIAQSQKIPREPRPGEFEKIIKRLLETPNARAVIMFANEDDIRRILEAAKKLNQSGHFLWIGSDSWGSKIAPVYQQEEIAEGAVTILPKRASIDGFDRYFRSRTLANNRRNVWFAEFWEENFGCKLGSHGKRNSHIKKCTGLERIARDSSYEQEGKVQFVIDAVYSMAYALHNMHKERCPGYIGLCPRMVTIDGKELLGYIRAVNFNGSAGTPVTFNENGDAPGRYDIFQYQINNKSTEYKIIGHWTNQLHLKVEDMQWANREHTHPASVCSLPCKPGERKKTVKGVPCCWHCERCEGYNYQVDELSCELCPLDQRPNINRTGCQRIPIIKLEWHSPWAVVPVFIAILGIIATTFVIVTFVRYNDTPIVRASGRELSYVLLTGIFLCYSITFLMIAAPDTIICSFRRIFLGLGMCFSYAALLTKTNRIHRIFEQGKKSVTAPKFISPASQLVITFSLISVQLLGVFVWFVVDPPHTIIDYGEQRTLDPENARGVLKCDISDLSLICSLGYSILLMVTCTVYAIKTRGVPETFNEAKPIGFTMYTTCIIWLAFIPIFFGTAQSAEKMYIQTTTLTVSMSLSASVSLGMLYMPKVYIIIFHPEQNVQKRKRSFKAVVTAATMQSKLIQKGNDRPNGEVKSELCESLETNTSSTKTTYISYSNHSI
In turn, `CCn1c(SCC(=O)O)nc2sc3c(c2c1=O)CCC3` returned a z-score of -1.62.
To `CSc1ccccc1NC(=O)COc1ccc(Cl)cc1Cl` belongs -0.15.
The compound `Clc1ccc(/C=N/Nc2nnc(Cl)c3ccccc23)cc1` gave a z-score of 0.242.
To `CCC1=NN(C(=O)c2cccc(Br)c2)C(O)(c2ccc(Br)cc2)C1` (stereo not given) belongs 3.84 (active); to `COc1ccc(Nc2nc(N)nc(CSc3nnc(C)s3)n2)cc1`, 2.42; to `COc1cc(-c2nnc(-c3cccs3)o2)cc(OC)c1OC`, 2.27.
To `COc1ccc(NC(=S)NCCc2ccc(Cl)cc2)c(OC)c1` belongs 0.319.
The value for `Cn1cc(CN2CCc3ccccc3C2)c2ccccc21` was 0.58.
`CCCCc1c(O)nc(SCC(=O)N2CCOCC2)[nH]c1=O`: the z-score was 0.0929.
To `Cc1cc(S(=O)(=O)n2cnc3cc([N+](=O)[O-])ccc32)ccc1Cl` belongs -0.268; to `Cc1cccc(NC(=O)c2ccoc2C)n1`, 2.35; to `COc1cc(CNCCO)cc(Br)c1OCc1ccccc1Cl`, 1.32.
The compound `O=C(c1ccccc1)c1ccc(Oc2ncccn2)cc1` yielded a z-score of -0.321.
As to `CC(=O)N1CCC2(CC1)C(C#N)=C(N)OC1=C2C(=O)CC(C)(C)C1`, the z-score is 0.05.
`O=C(COc1ccc(Cl)cc1)Nc1nnc(-c2ccc3c(c2)CCCC3)o1` showed a z-score of -0.441.
The compound `Cc1ccccc1OCc1nnc(SCc2cc(=O)[nH]c3ccccc23)n1-c1ccccc1` showed a z-score of 0.00735.
Consider `O=C(NNS(=O)(=O)c1ccccc1)c1ccncc1`, for which the z-score came out at -0.151.
As for `CCCn1nnnc1NC(=O)c1cc(Cl)ccc1Cl`, the z-score was 0.462.
In turn, `N#Cc1ccc(-c2ccc(OCC(O)Cn3nnc4ccccc43)cc2)cc1` (stereo not given) gave a z-score of -0.106.
Regarding `Cc1[nH]n(-c2ccccc2)c(=O)c1/C=N/O`, the z-score came to -0.187.
The value for `Cc1ccc(S(=O)(=O)N2CCN(c3ccc4nnc(-c5ccccc5)n4n3)CC2)cc1` was -0.183; that for `CCCCOc1c(Br)cc(/C=N/O)cc1OCC` was 2.8.
`CCOC(=O)c1nnn(CC(=O)Nc2ccccc2OC)c1C(=O)OCC` returned a z-score of -0.326.
To `O=C(NC(C(=O)N/N=C/c1c2ccccc2cc2ccccc12)c1n[nH]c(=O)c2ccccc12)c1ccccc1` (stereo not given) belongs -0.183; to `CC(=C/C(=O)O)/C=C/c1ccc([N+](=O)[O-])cc1`, -0.0461.
In the case of `CC(=O)c1nc(N2C(=O)CC(Cc3ccc(C)cc3)C2=O)sc1C` (stereo not given), the z-score amounted to -0.714.
In the case of `Cn1c(C(=O)NCCCN2CCCC2=O)cc2c(=O)n(C)c3ccccc3c21`, the z-score was -0.963.
The value for `Cc1ccc(-c2cnc(NC(=O)CCC(=O)N(C)Cc3ccccc3)n2C)cc1` was -0.765; that for `COc1ccc(CCNc2oc(COc3ccccc3)nc2C#N)cc1` was -0.509; that for `CC(C)OCCCNC(=O)c1cc2c(=O)n(C)c3ccccc3c2n1C` was -0.527.
In turn, `O=C(CNC(=S)NC(=O)c1ccc(F)cc1)c1ccccc1` gave a z-score of -0.0791.
Consider `Cc1ccc(N2C(=O)c3ccccc3C2Nc2ccccc2)nc1` (stereo not given), for which the z-score was -0.424.
The compound `COc1ccc(OC)c(-c2cc(C(=O)Nc3c(C)nn(Cc4ccccc4Cl)c3C)no2)c1` showed a z-score of -0.834.
To `CCn1c(SCC(=O)Nc2ccc(N3CCOCC3)c(Cl)c2)nnc1-c1ccc(N)cc1` belongs 2.78; to `Cn1ccnc1SCC(=O)Nc1ccccc1`, 0.326; to `c1nc(N2CCC3(CC2)OCCO3)c2c3c(sc2n1)CCCC3`, -1.04.
`COC(=O)n1c(=S)oc2cc(Cl)ccc21` displayed a z-score of 2.15.
As to `CCOC(=O)c1ccc(NC(=O)Nc2ccc(OC)c(OC)c2)cc1`, the z-score is 6.79 (active).
To `CN1C(=S)SC(/[N+]([O-])=C\c2cccs2)C1(C)C` (stereo not given) belongs -0.0661; to `Cc1cccc(N2C(=O)CS/C2=N\NC(=O)c2ccc(Br)cc2)c1C`, 1.16; to `C(=C\c1cccc2ccccc12)/c1nnc(-c2cccs2)o1`, -0.201.
Consider `O=C(CSc1nnc(NC2CCCCC2)s1)NN1C(=O)NC2(CCCCC2)C1=O`, for which the z-score stood at 0.151.
To `Cc1cc(N2CCCCC2)nc(NCc2ccccc2)n1` belongs 0.794; to `O=c1c(-c2nnc(SCc3ccc(Cl)cc3)o2)cccn1Cc1ccccc1`, 0.618.
The value for `Cc1ccc([N+](=O)[O-])cc1NC(=S)NC(=O)C(C)(C)C` was 0.72.
Regarding `COc1ccc(OC)c(NC(=O)c2ccccc2NS(=O)(=O)c2cccc3cccnc23)c1`, the z-score was 0.685.
`CCOC(=O)c1nn(-c2ccc(OCC)cc2)c(C)c1C(C)=O` had a z-score of 0.0801.
`CC(=O)c1ccc(Sc2ccc(C(C)=O)cc2)cc1`: the z-score is -0.316.
For `NS(=O)(=O)c1ccc2nc(NC(=O)C3CCCO3)sc2c1` (stereo not given), the z-score is 2.74.
To `S=c1nc(-c2ccc(Br)cc2)oc2c1CCCC2` belongs 4.2 (active); to `CN1CCN(S(=O)(=O)c2ccc(Br)s2)CC1`, -0.0381.
For `Cc1cccc(NCc2ccccc2O)c1C`, the z-score was 0.825.
`Cc1sc2nc(SCC(=O)NCc3ccco3)n(C)c(=O)c2c1C` came in with a z-score of -0.982.
The value for `O=C(Nc1cccc2ncccc12)c1ccc(-c2ccc(Br)cc2)o1` was -0.163.
The value for `CCCS(=O)(=O)N1CCCC(C(=O)NCCCN(C)c2ccccc2)C1` (stereo not given) was 0.0444.
To `O=C(NCc1cccs1)c1cccnc1C(=O)O` belongs 5.74 (active); to `CCN(CC)c1ccc2cc(C(N)=O)c(=O)oc2c1`, -0.0435.
As for `O=C(COC(=O)Cc1c(Cl)cccc1Cl)NCCC1=CCCCC1`, the z-score was -0.34.
For the compound `O=C(NCc1nc2ccccc2[nH]1)c1cccc(S(=O)(=O)N2CCCC2)c1`, the z-score was 2.4.
The value for `Cc1ccc(NS(=O)(=O)c2cccc(C(=O)N/N=C/c3c(C)nn(-c4ccccc4)c3N3CCCC3)c2)c(C)c1` was -0.38; that for `Cn1c(=O)c(C(=O)Nc2cccnc2)c(O)c2ccccc21` was 1.29; that for `COc1ccc2nc(N=Nc3ccc(O)c4ccccc34)sc2c1` was 5.85 (active).
The value for `CCCSc1nnc(Nc2ccccc2C)s1` was 4.96 (active).
`Cc1ccc(NC(=O)/C(C#N)=C/c2cc(C)n(-c3ccc(N4CCOCC4)c([N+](=O)[O-])c3)c2C)c(C)c1` registered a z-score of -0.136.
On to `O=S(=O)(c1cccc(NC(=S)N2CCN(c3ccccc3)CC2)c1)C(F)F`, for which the z-score is -0.245.
`CCN=C1SC(C(=O)Nc2cccc(C)c2)CC(=O)N1CC` (stereo not given) yielded a z-score of -0.145.
The compound `CCCCCCCCCc1nc(N)n[nH]1` came in with a z-score of -0.191.
The value for `CCCOc1ccc(C(=O)N2CCN(c3ccc(N)cc3Cl)CC2)cc1` was -0.235.
The value for `CC(C)(C)NC(=O)C(c1ccc(F)cc1)N(Cc1ccco1)C(=O)Cn1nnc(-c2cccs2)n1` (stereo not given) was -0.585; that for `N=c1c2c3c(sc2ncn1Cc1ccccc1)CCCC3` was 0.187.
